Data: PubChem BioAssay (NCATS)
Unmarked numbers belong to inactive results. Results filed as inconclusive are left out. Calls of active or inactive are those of the source. Calls come from the whole dose curve; as a rule, active = well fitted activation curve with a large enough effect; inconclusive = small, poorly fitted or top-dose-only effect; inactive = flat fitted curve, though single readings scatter.

Assay: Cellular Toxicity (caspase-3) H-4-II-E (AID 663); note: potency is the fitted concentration of half-maximal effect;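 for caspase-3 activation: cells exposed to compound for 16 hr before readout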
Conditions: H-4-II-E rat hepatoma; Potency: caspase-3 activation; caspase-3 activation: at 92.2 µM (top of the series), scaled: DMSO 0%, 100 µM tamoxifen 100%
How it was run: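 Apoptosis induction is scored as increased luminescence from caspase 3/7 substrate cleavage in rat hepatoma H-4-II-E cells exposed to compound for 16 hr. Activity is scaled between DMSO and 100 uM tamoxifen.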

Structure (SMILES)	caspase-3 activation	Potency
Oc1ccc2cc(SSc3ccc4cc(O)ccc4c3)ccc2c1	4.17%	
Nc1ccc2cc3ccccc3cc2c1	-0.822%	
CN(C)c1ccc(C2(c3ccc(N(C)C)cc3)OC(=O)c3cc(N(C)C)ccc32)cc1	0.305%	
Cc1cc(Nc2ccc(O)cc2)ccc1N	20.7%	
CO[C@H]1/C=C/O[C@@]2(C)Oc3c(C)c(O)c4c(O)c(c5c(c4c3C2=O)NC2(CCN(CC(C)C)CC2)N=5)=NC(=O)/C(C)=C\C=C\[C@H](C)[C@H](O)[C@@H](C)[C@@H](O)[C@@H](C)[C@H](OC(C)=O)[C@@H]1C	2.28%	
Cc1cc(O)c(C(C)(C)C)cc1Sc1cc(C(C)(C)C)c(O)cc1C		31.6 µM (active)
C=C(C)c1ccccc1	1.07%	
Cc1ccc(S(=O)(=O)Oc2ccc(N=Nc3ccc(-c4ccc(N=Nc5c(O)ccc6cc(S(=O)(=O)O)cc(S(=O)(=O)O)c56)c(C)c4)cc3C)cc2)cc1	-0.204%	
O=C1OC2(c3cc(Br)c(O)c(Br)c3Oc3c2cc(Br)c(O)c3Br)c2c(Cl)c(Cl)c(Cl)c(Cl)c21	-0.639%	
ClC1=C(Cl)C(Cl)(Cl)C(Cl)=C1Cl	4.97%	
C/C=C1\C(=O)C[C@H]2[C@@H]3CCC4=CC(=O)CC[C@]4(C)[C@H]3CC[C@]12C	22.9%	
O=C1OC(O)C(C(Cl)Cl)=C1Cl (configuration not stated)	24.6%	
CNc1ccc(O)cc1	-5.23%	
CCC(C)Nc1ccc(NC(C)CC)cc1 (configuration not stated)	-5.35%	
O=C=Nc1ccc(Cc2ccc(N=C=O)cc2)cc1	1.23%	
c1ccc2c(c1)ccc1cc3c(ccc4ccccc43)cc12	-1.53%	
CC/C(=C(\c1ccccc1)c1ccc(OCCN(C)C)cc1)c1ccc(O)cc1	124% (active)	
c1ccc2c(c1)-c1cccc3c1c-2cc1ccccc13	11.1%	
O=[N+]([O-])c1cc([N+](=O)[O-])c2ccc(S(=O)(=O)O)cc2c1O	0.036%	
O=Cc1ccc(Cl)c(Cl)c1	0.309%	

Assay: Cellular Toxicity (caspase-3) Hek293 (AID 664);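 note: cells exposed to compound for 16 h at 37 °C before readout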
Conditions: HEK293 caspase-3 activation, DMSO = 0%, 100 µM tamoxifen = 100%; at 92.2 µM (top of the series)
How it was run: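 HEK293 cells were exposed to compounds in complete medium for 16 hr at 37 °C, then caspase-3/7 activity was read by Caspase-Glo 3/7 luminescence after 20 min at room temperature. Data normalized to DMSO and 100 uM tamoxifen; AC50 from Hill fits.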

Structure (SMILES)	caspase-3 activation
Oc1ccc2cc(SSc3ccc4cc(O)ccc4c3)ccc2c1	15.1%
Nc1ccc2cc3ccccc3cc2c1	-0.457%
CN(C)c1ccc(C2(c3ccc(N(C)C)cc3)OC(=O)c3cc(N(C)C)ccc32)cc1	-1.05%
Cc1cc(Nc2ccc(O)cc2)ccc1N	-8.9%
CO[C@H]1/C=C/O[C@@]2(C)Oc3c(C)c(O)c4c(O)c(c5c(c4c3C2=O)NC2(CCN(CC(C)C)CC2)N=5)=NC(=O)/C(C)=C\C=C\[C@H](C)[C@H](O)[C@@H](C)[C@@H](O)[C@@H](C)[C@H](OC(C)=O)[C@@H]1C	-2.49%
Cc1cc(O)c(C(C)(C)C)cc1Sc1cc(C(C)(C)C)c(O)cc1C	230% (active)
C=C(C)c1ccccc1	0.697%
Cc1ccc(S(=O)(=O)Oc2ccc(N=Nc3ccc(-c4ccc(N=Nc5c(O)ccc6cc(S(=O)(=O)O)cc(S(=O)(=O)O)c56)c(C)c4)cc3C)cc2)cc1	-1.72%
O=C1OC2(c3cc(Br)c(O)c(Br)c3Oc3c2cc(Br)c(O)c3Br)c2c(Cl)c(Cl)c(Cl)c(Cl)c21	-0.811%
c1cc(OCC2CO2)cc(OCC2CO2)c1 (configuration not stated)	8.84%
ClC1=C(Cl)C(Cl)(Cl)C(Cl)=C1Cl	131% (active)
C=CC(=O)OCCOCCOC(=O)C=C	5.92%
O=C1OC(O)C(C(Cl)Cl)=C1Cl (configuration not stated)	0.823%
CNc1ccc(O)cc1	-11.1%
CCC(C)Nc1ccc(NC(C)CC)cc1 (configuration not stated)	-12.1%
O=C=Nc1ccc(Cc2ccc(N=C=O)cc2)cc1	-1.82%
c1ccc2c(c1)ccc1cc3c(ccc4ccccc43)cc12	-3.42%
c1ccc2c(c1)-c1cccc3c1c-2cc1ccccc13	-2.54%
O=[N+]([O-])c1cc([N+](=O)[O-])c2ccc(S(=O)(=O)O)cc2c1O	1.41%
O=Cc1ccc(Cl)c(Cl)c1	1.45%

Assay: Cellular Toxicity (caspase-3) N2a (AID 665);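 note: compound exposure lasted 16 h at 37 °C before readout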
Conditions: N2a cells, luminescence; Potency: caspase-3 activation; series mostly up to 92.2 µM; caspase-3 activation: at the top concentration
How it was run: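 Mouse N2a neuroblastoma cells (1500/well) were treated with compounds for 16 h at 37 °C, then caspase-3/7 activity was read by Caspase-Glo luminescence after 1 h at room temperature. Data were normalized to DMSO and 10 uM staurosporine; AC50 from Hill fits.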

Structure (SMILES)	caspase-3 activation [%]
Oc1ccc2cc(SSc3ccc4cc(O)ccc4c3)ccc2c1	-14.2
Nc1ccc2cc3ccccc3cc2c1	-3.73
CN(C)c1ccc(C2(c3ccc(N(C)C)cc3)OC(=O)c3cc(N(C)C)ccc32)cc1	-1.83
Cc1cc(Nc2ccc(O)cc2)ccc1N	-0.934
CO[C@H]1/C=C/O[C@@]2(C)Oc3c(C)c(O)c4c(O)c(c5c(c4c3C2=O)NC2(CCN(CC(C)C)CC2)N=5)=NC(=O)/C(C)=C\C=C\[C@H](C)[C@H](O)[C@@H](C)[C@@H](O)[C@@H](C)[C@H](OC(C)=O)[C@@H]1C	-7.06
Cc1cc(O)c(C(C)(C)C)cc1Sc1cc(C(C)(C)C)c(O)cc1C	0.782
C=C(C)c1ccccc1	-0.301
Cc1ccc(S(=O)(=O)Oc2ccc(N=Nc3ccc(-c4ccc(N=Nc5c(O)ccc6cc(S(=O)(=O)O)cc(S(=O)(=O)O)c56)c(C)c4)cc3C)cc2)cc1	-4.12
O=C1OC2(c3cc(Br)c(O)c(Br)c3Oc3c2cc(Br)c(O)c3Br)c2c(Cl)c(Cl)c(Cl)c(Cl)c21	-4.91
c1cc(OCC2CO2)cc(OCC2CO2)c1 (configuration not stated)	22.4
ClC1=C(Cl)C(Cl)(Cl)C(Cl)=C1Cl	1.92
C=CC(=O)OCCOCCOC(=O)C=C	-4.79
C/C=C1\C(=O)C[C@H]2[C@@H]3CCC4=CC(=O)CC[C@]4(C)[C@H]3CC[C@]12C	6.99
CNc1ccc(O)cc1	-18.3
CC(=O)Nc1ccc(C(=O)CCl)cc1	-15.9
CCC(C)Nc1ccc(NC(C)CC)cc1 (configuration not stated)	-21.1
O=C=Nc1ccc(Cc2ccc(N=C=O)cc2)cc1	-1.58
c1ccc2c(c1)ccc1cc3c(ccc4ccccc43)cc12	-6.08
CC/C(=C(\c1ccccc1)c1ccc(OCCN(C)C)cc1)c1ccc(O)cc1	-3.57
c1ccc2c(c1)-c1cccc3c1c-2cc1ccccc13	-3.27
O=[N+]([O-])c1cc([N+](=O)[O-])c2ccc(S(=O)(=O)O)cc2c1O	-0.666
O=Cc1ccc(Cl)c(Cl)c1	2.64
